Data from PubChem BioAssay (NCI).
About 83,000 compounds went through this panel and 20% of them were active in at least one assay; those are over-represented in the sample as a whole.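 Single-concentration screen, 48 h exposure, 96-well plates. Endpoint: percent growth. Below 10 = active.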 Values without a mark were called inactive. Active and inactive are the calls of the source.

How the values were obtained:
Experiment in all cases: NCI-60 one-dose screen, 48 h (100 = growth as untreated, 0 = no growth, -100 = all killed)
Conditions in all cases: 10 µM unless noted
[1] = system: NCI-H23 lung
[2] = system: NCI-H226 lung
[3] = system: NCI-H322M lung
[4] = system: HOP-62 NSCLC
[5] = system: NCI-H460 lung
[6] = system: HOP-92 NSCLC
[7] = system: NCI-H522 lung
[8] = system: A549/ATCC NSCLC
[9] = system: 786-0 renal
[10] = system: COLO 205 colon
[11] = system: DU-145 prostate
[12] = system: K-562 leukemia
[13] = system: MALME-3M melanoma
[14] = system: MDA-MB-231 breast
[15] = system: RXF 393 renal
[16] = system: SF-268 CNS
[17] = system: SF-295 CNS
[18] = system: SF-539 CNS
[19] = system: UACC-257 melanoma
[20] = system: M14 melanoma

SMILES | growth [1] | growth [2] | growth [3] | growth [4] | growth [5] | growth [6] | growth [7] | growth [8] | growth [9] | growth [10] | growth [11] | growth [12] | growth [13] | growth [14] | growth [15] | growth [16] | growth [17] | growth [18] | growth [19] | growth [20]
C#CCOc1cccc(-c2nc(N)nc(Nc3ccccc3SSc3ccccc3Nc3nc(N)nc(-c4cccc(OCC#C)c4)n3)n2)c1 | -6.17% (active) | 1.74% (active) | 80.9% | -63.2% (active) | -15.7% (active) | 87.6% | 79.8% | -39.7% (active) | 96.9% | 114% | 55.2% | 43.5% | 96.8% | 48.1% | 81.8% | -11.5% (active) | -69.8% (active) | 59.2% | 108% | 66.6%
Oc1[nH]c2ccc(Cl)cc2c1N=Nc1nc(N=Nc2c(O)[nH]c3ccc(Cl)cc23)nc(N2CCOCC2)n1 | 17.2% | 57.3% | 78.1% | 37.6% | 88.2% | 26% | 5.09% (active) | 101% | 73.7% | 48.7% | 88.4% | 32.9% | 56.4% | 36.3% | 13.7% | 49.1% | 45.7% | 16% | 82% | 77.5%
COc1ccc(NC2=C(Br)C(=O)C(C)=C(C)C2=O)cc1OC | 89.8% | 88.2% | 106% | 104% | 101% | -60.8% (active) | 89.6% | 98.7% | 106% | 125% | 109% | -7.89% (active) | 117% | 33.3% | 104% | 95.3% | 94.4% | 101% | 96% | 104%
CNC(=O)c1cc(-n2ccc3cc(NC(=O)Nc4ccc(N5CCN(C)CC5)c(C(F)(F)F)c4)ccc32)ccn1 | 88.6% | 96.4% | 85.4% | 75.6% | 60% | 71.1% | 101% | 68.2% | -13.7% (active) | 90.8% | 86.5% | -53.3% (active) | 2.37% (active) | 61.5% | -27.7% (active) | 83.4% | -47.2% (active) | 1.48% (active) | 72.2% | 59%
O=c1nc(Nc2ccc([N+](=O)[O-])cc2O)sc2ccccc12 | 40.4% | 57.2% | 51.4% | 47% | 22.1% | -0.0775% (active) | 14.2% | 41.7% | 37.7% | 96.5% | 25.1% | 12.9% | 30.7% | 51.8% | 7.31% (active) | 59.4% | -34.2% (active) | -36.5% (active) | 65% | 17.5%
CCCCCCN1C=C/C(=C\C(=O)n2ccc3ccccc32)c2ccccc21 | 9.61% (active) | 52.9% | 93.5% | 89.6% | 87.7% | 82.6% | 57.7% | 84.3% | 86.6% | 87.3% | 74% | 31.8% | 70.6% | 73% | 74.3% | 80.9% | 34.4% | 87% | 71.6% | 78.5%
OCC(Nc1ncnc2ccc(-c3cnc4cnccn34)cc12)c1ccccc1 (stereo not given) | 57.8% | 67.5% | 40% | 79.8% | 89.4% | 59.3% | 43.5% | 74.2% | 64.4% | 98.2% | 47.4% | 60.2% | 81.5% | 83.2% | 65.4% | 75.9% | 64.7% | 79% | 80.7% | 93.3%
Cn1c(SCC(=O)c2ccc(Br)cc2)nc2ccccc2c1=O | 85.3% | 90.7% | 95.8% | 105% | 102% | 91.3% | 86.4% | 96.3% | 91.2% | 121% | 97.8% | 85.2% | 111% | 94.9% | 115% | 97.5% | 97.6% | 97.3% | 108% | 96.6%
Cn1c(SCC(=O)c2ccco2)nc2ccccc2c1=O | 97.4% | 79.5% | 91.8% | 99.7% | 101% | 90.6% | 101% | 108% | 110% | 118% | 106% | 92% | 98.3% | 93.8% | 124% | 102% | 104% | 96.6% | 99.7% | 97.2%
Cc1ccc2c(n1)C(=O)C(Cl)=C(Nc1cc(C(F)(F)F)cc(C(F)(F)F)c1)C2=O | 86% | 84.3% | 105% | 118% | 95.9% | 92.4% | 37.4% | 101% | 80.3% | 92.5% | 95.3% | 4.18% (active) | 47.9% | 87.1% | 74.5% | 87.1% | 95.7% | 93.9% | 75.2% | 89.9%
O=C(CSc1nnc(-c2cccs2)n1-c1ccccc1)Nc1ccccc1F | 90.8% | 96.3% | 103% | 76.9% | 96.6% | 93% | 55% | 89.6% | 99.4% | 70.8% | 102% | 26.6% | 70.2% | 86.5% | 90.7% | 93.7% | 83.2% | 87.9% | 95.3% | 74.7%
Cc1[nH]c(C(=O)Nc2ccccc2OCc2cccc(C(=O)NCCN)c2)cc1Cl | 102% | 101% | 92.9% | 103% | 100% | 84.5% | 95% | 95.2% | 81% | 102% | 36.5% | 2.16% (active) | 83.3% | 96% | 96.3% | 88.3% | 101% | 97.2% | 99.4% | 85.5%
CN1CCN(Cc2ccc(NC(=O)c3cncc(C#Cc4cnc5ccc(OCC6COC6)nn45)c3)cc2C(F)(F)F)CC1 | -58% (active) | -65.2% (active) | -36.5% (active) | -72.3% (active) | -81% (active) | -33.4% (active) | -70.7% (active) | -68.7% (active) | -85.6% (active) | -76.3% (active) | -83.1% (active) | 0.233% (active) | -88.2% (active) | -63% (active) | -78.5% (active) | -70.2% (active) | -93.7% (active) | -88.2% (active) | -51.6% (active) | -86.8% (active)
Cc1ccc(-c2csc(N/N=C/c3cccs3)n2)cc1 | 79.4% | 70.1% | 97% | 95.3% | 99.4% | 87.3% | 73.3% | 84.2% | 97.5% | 115% | 100% | 74.4% | 88.8% | 92.5% | 115% | 106% | 92.8% | 104% | 97.1% | 90.4%
C=C(C)[C@@H]1CC[C@]2(C(=O)NC3CCCCC3)CC[C@]3(C)[C@H](CC[C@@H]4[C@@]5(C)CC[C@H](N)C(C)(C)[C@@H]5CC[C@]43C)[C@@H]12 | 106% | 94.2% | 108% | 104% | 98.7% | 73.1% | 93.2% | 91.9% | 84.6% | 52.9% | 105% | -34.7% (active) | 95.3% | 108% | 93.7% | 91.6% | 103% | 98.5% | 105% | 103%
